# From the supplement of paper PMC8975748
# Where a name gives a salt, the structure may show the parent alone.
# System: Saccharomyces cerevisiae BY4741 SeMeCo community
# Experiment: z-score of subpopulation abundance vs DMSO median, subpopulation auxotrophic for HL; higher = larger share of this subpopulation than in DMSO controls
# Details: 10 µM; 24 h; SM minimal medium; subpopulation (auxotrophy): HL
# Description: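 Fluorescent four-plasmid SeMeCo (self-establishing metabolically cooperating S. cerevisiae BY4741 community; plasmids pH-mRuby2, pL-mWasabi, pU-eCFP, pM-TagRFP657) was grown 24 h in minimal SM medium with each Selleck FDA-approved drug at 10 µM in 384-well plates. Cells were fixed and imaged by high-content confocal microscopy. For each auxotrophic subpopulation (and the prototroph), a z-score gives the deviation from the DMSO vehicle-control population median.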
row,SMILES,z-score of subpopulation abundance
1,c1ccc(-c2ccc(C(c3ccccc3)n3ccnc3)cc2)cc1 (stereo not given) [Bifonazole],1.27
2,O=C(O)c1cn(C2CC2)c2cc(N3CCNCC3)c(F)cc2c1=O [Ciprofloxacin hydrochloride hydrate],-0.26
3,C#C[C@]1(O)CC[C@H]2[C@@H]3CCc4cc(OC)ccc4[C@H]3CC[C@@]21C [Mestranol],-0.16
4,CO[C@@H]1[C@@H](OC(N)=O)[C@@H](O)[C@H](Oc2ccc3c(O)c(NC(=O)c4ccc(O)c(CC=C(C)C)c4)c(=O)oc3c2C)OC1(C)C [Novobiocin Sodium],1.28
5,CCOc1cc(N)c(Cl)cc1C(=O)NCC1CN(Cc2ccc(F)cc2)CCO1 (stereo not given) [Mosapride Citrate],0.35
6,CC(C)[N+](C)(CCOC(=O)C1c2ccccc2Oc2ccccc21)C(C)C [Propantheline bromide],-0.65
7,COc1ccnc(C[S+]([O-])c2nc3cc(OC(F)F)ccc3[nH]2)c1OC (stereo not given) [Pantoprazole],0.9
8,Cc1ncc([N+](=O)[O-])n1CC(C)O (stereo not given) [Secnidazole],-0.51
9,COc1ccc2cc(C(=O)O)ccc2c1 [6-Methoxy-2-naphthoic acid],0.89
10,COc1ccnc(C[S+]([O-])c2nc3cc(-n4cccc4)ccc3[nH]2)c1C (stereo not given) [Ilaprazole],3.84
11,CC(=O)OC(C)C[N+](C)(C)C (stereo not given) [Methacholine chloride],0.45
12,Clc1ccc(CCC(Cn2ccnc2)Sc2c(Cl)cccc2Cl)cc1 (stereo not given) [Butoconazole nitrate],14.5
13,CNCc1cc(-c2ccccc2F)n(S(=O)(=O)c2cccnc2)c1 [Vonoprazan Fumarate (TAK-438)],-1.38
14,COC(=O)C1=C(C#N)NC(C)=C(C(=O)OC(C)C)C1c1cccc([N+](=O)[O-])c1 (stereo not given) [Nilvadipine],-0.05
15,CN[C@@H]1[C@H](O[C@H]2[C@H](O[C@H]3[C@H](O)[C@@H](O)[C@H](NC(=N)N)[C@@H](O)[C@@H]3NC(=N)N)O[C@@H](C)[C@]2(O)CO)O[C@@H](CO)[C@H](O)[C@H]1O [Dihydrostreptomycin sulfate],-0.83
16,CC1(C)S[C@@H]2[C@H](NC(=O)[C@H](N)c3ccc(O)cc3)C(=O)N2[C@H]1C(=O)O [Amoxicillin],-0.54
17,COc1cc2c(cc1OC)C(=O)C(CC1CCN(Cc3ccccc3)CC1)C2 (stereo not given) [Donepezil],0.47
18,CN1C2CCC1CC(OC(=O)C(O)c1ccccc1)C2 (stereo not given) [Homatropine Bromide],-0.63
19,C[N+]1(C)CCC(=C(c2ccccc2)c2ccccc2)CC1 [Diphemanil Methylsulfate],-0.17
20,CC(C)c1c(C(=O)Nc2ccccc2)c(-c2ccccc2)c(-c2ccc(F)cc2)n1CC[C@@H](O)C[C@@H](O)CC(=O)O [Atorvastatin Calcium],6.43

row,SMILES,z-score of subpopulation abundance
1,CC[C@@H](CO)NCCN[C@@H](CC)CO [Ethambutol 2HCl],0.36
2,CCCNC(C)C(=O)Nc1ccccc1C (stereo not given) [Prilocaine],-0.2
3,NC(=O)[C@@H]1CC[C@@H]2CN1C(=O)N2OS(=O)(=O)O [Avibactam sodium],-0.05
4,CCN1CCN(C(=O)N[C@@H](C(=O)N[C@@H]2C(=O)N3C(C(=O)O)=C(CSc4nnnn4C)CS[C@H]23)c2ccc(O)cc2)C(=O)C1=O [Cefoperazone],0.07
5,COCC1=C(C(=O)OC(C)OC(=O)OC(C)C)N2C(=O)[C@@H](NC(=O)/C(=N\OC)c3csc(N)n3)[C@H]2SC1 (stereo not given in full) [Cefpodoxime proxetil],-0.24
6,CN(CCOc1ccc(NS(C)(=O)=O)cc1)CCc1ccc(NS(C)(=O)=O)cc1 [Dofetilide],-0.22
7,CN(C)CCc1c[nH]c2ccc(Cn3cncn3)cc12 [Rizatriptan Benzoate],0.75
8,OCCN(CCO)c1nc(N2CCCCC2)c2nc(N(CCO)CCO)nc(N3CCCCC3)c2n1 [Dipyridamole],6.01
9,CN1[C@@H]2CC[C@H]1C[C@@H](OC(=O)c1c[nH]c3ccccc13)C2 [Tropisetron],1.63
10,COc1cccc(CCc2ccccc2OCC(CN(C)C)OC(=O)CCC(=O)O)c1 (stereo not given) [Sarpogrelate hydrochloride],-0.5
11,O=C(NCCO[N+](=O)[O-])c1cccnc1 [Nicorandil],-0.84
12,CC1(C)S[C@@H]2[C@H](NC(=O)[C@H](NC(=O)N3CCNC3=O)c3ccccc3)C(=O)N2[C@H]1C(=O)O [Azlocillin sodium salt],0.33
13,OCCN1CCN(CCCN2c3ccccc3Sc3ccc(Cl)cc32)CC1 [Perphenazine],0.11
14,COc1cc(NS(=O)(=O)c2ccc(N)cc2)nc(OC)n1 [SulfadiMethoxine sodium],-0.28
15,COc1ccc2c3c1O[C@H]1C[C@@H](O)C=C[C@@]31CCN(C)C2 [Galanthamine],0.83
16,O=C1OC(CN2CCOCC2)CN1/N=C/c1ccc([N+](=O)[O-])o1 (stereo not given) [Furaltadone HCl],-0.67
17,CCc1c2c(nc3ccc(OC(=O)N4CCC(N5CCCCC5)CC4)cc13)-c1cc3c(c(=O)n1C2)COC(=O)[C@]3(O)CC [Irinotecan HCl Trihydrate],0.06
18,OC(CCCN1CCCCC1)(c1ccccc1)c1ccccc1 [Diphenidol HCl],-0.42
19,CC(C(O)c1ccc(O)cc1)N1CCC(Cc2ccccc2)CC1 (stereo not given) [Ifenprodil Tartrate],-1.19
20,COc1ccccc1OCC(O)CN1CCN(CC(=O)Nc2c(C)cccc2C)CC1 (stereo not given) [Ranolazine 2HCl],0.26
